Inconclusive results are not listed. A call without a number means that no potency is given here. Calls of active or inactive are those of the source. The call rests on the fitted dose curve; in most records, active means well fitted activation curve with a large enough effect in the repeat runs; inconclusive means weak or mixed curves; inactive means flat fitted curve, though single readings scatter.

A short description of this experiment: A CellTox Green Cytotoxicity Assay to monitor cytotoxicity in HEK293 cells - 16 hour (AID 1224888). Further: nearly all actives have a fitted effect of over 35% in size. The following applies: CellTox Green fluorescence; series mostly up to 76.8 µM. From the text:
National Center for Advancing Translational Sciences [NCATS]
NIH Chemical Genomics Center [NCGC]
U.S. Environmental Protection Agency [EPA]
National Institutes of Environmental Health Sciences [NIEHS]
National Toxicology Program [NTP]
Cell-based models are critical for drug discovery. Determining the natural cytotoxic effects resulting from test compounds is an essential research activity. A CellTox Green Cytotoxicity Assay to monitor cytotoxicity in real time of continues cell culture during 40 hours of the compound treatment was used to screen Tox21 10K library compounds in Hek293 cells. CellTox Green Cytotoxicity Assay is a nonlytic, homogeneous, biofluorescent method to measure cytotoxicity in cell culture after experimental manipulation. The assay system uses a proprietary asymmetric cyanine dye that is excluded from viable cells but preferentially stains the dead cell's DNA. […] Viable cells produce no appreciable increases in fluorescence. Therefore, the fluorescence signal produced by the binding interaction with dead cell DNA is proportional to cytotoxicity.
The mixture of Hek293 cell suspension and reagents were dispensed at 600cells/6 ul/well in 1536-well tissue culture treated black solid bottom plates using a Multidrop dispenser. After the assay plates were incubated at a 37 C/5% CO2 incubator for 5 hours, 23 nL of compounds dissolved in DMSO, positive and negative controls was transferred to the assay plate by a pintool work station. The plates were incubated at 37 C for 40 hours. The fluorescence intensity were measured at 0h, 8h, 16h, 24h, 32h and 40h time points using ViewLux plate reader during compound treatment.
Turning to `CC(C)CNCC(C)C`, the Potency entry was “inactive”.

As to `FC(F)OC(Cl)C(F)(F)F` (stereo not given), the Potency entry is “inactive”.

Regarding `CC(C)(O)C(=O)c1ccccc1`, the Potency result was “inactive”.

Consider `CCCCOCCOCCOCCCC`, for which the Potency entry is “inactive”.

For the compound `CC1(C)CO[C@@H](CC(=O)O)CN1`, the Potency result is “inactive”.

Turning to `CC(=O)N(CC(O)CO)c1c(I)c(C(=O)NCCO)c(I)c(C(=O)NCC(O)CO)c1I` (stereo not given), the Potency result was “inactive”.

As for `COc1ccc2c(c1)c(CC(=O)OCC(=O)O)c(C)n2C(=O)c1ccc(Cl)cc1`, the Potency result was “inactive”.

On to `CCCCCCCCS(=O)(=O)Cl`, for which the Potency result was “inactive”.

Regarding `CC(C)(C)c1ccc(O)c(O)c1`, the Potency entry is “inactive”.

As for `Cc1cnc(NS(=O)(=O)c2ccc(N)cc2)nc1`, the Potency entry was “inactive”.

As for `NC(=O)c1cn(Cc2c(F)cccc2F)nn1`, the Potency entry is “inactive”.

On to `COC(=O)C1=C(C)NC(C)=C(C(=O)OC)C1c1ccccc1[N+](=O)[O-]`, for which the Potency entry is “inactive”.

For the compound `COC(=O)c1cc(C(=O)OC)cc(S(=O)(=O)O)c1`, the Potency result was “inactive”.

For `CCCC(=O)O[C@]1(C(=O)CO)CC[C@H]2[C@@H]3CCC4=CC(=O)CC[C@]4(C)[C@H]3[C@@H](O)C[C@@]21C`, the Potency entry was “inactive”.

On to `Cc1cccn2c(=O)c(-c3nnn[nH]3)cnc12`, for which the activity change was 17.3% [at 15.8 µM, active compounds read high] (inactive).

With `CCc1nccnc1CC`, the activity change is -4.2% [at 15.8 µM, active compounds read high] (inactive).

`O=C(O)CCCl`: the Potency result is “inactive”.

For the compound `CCCCCCCCCCCCN(CCCCCCCCCCCC)CCCCCCCCCCCC`, the Potency result is “inactive”.

As for `CO[Si](CCCOCC1CO1)(OC)OC` (stereo not given), the Potency entry is “inactive”.

For `COC(C)(C)CCCC(C)CC=O` (stereo not given), the Potency entry is “inactive”.

Take `C=CCOCC(CC)(CO)COCC=C`: the Potency result was “inactive”.

In the case of `CCOC(=O)CCC(C)=O`, the Potency entry was “inactive”.

`C=CCS(=O)(=O)O`: the Potency entry is “inactive”.

For `CN(C)CCCNCCCN(C)C`, the Potency entry is “inactive”.

For the compound `COC(=O)c1c(Cl)c(Cl)c(C(=O)OC)c(Cl)c1Cl`, the Potency result is “inactive”.

On to `C=C(C)C(=O)OCCCCCCCC(C)C`, for which the Potency entry was “inactive”.

As to `NS(=O)(=O)c1cc2c(cc1Cl)NC(C1CC3C=CC1C3)NS2(=O)=O` (stereo not given), the Potency result is “inactive”.

With `N=C(N)c1ccc(OCCCOc2ccc(C(=N)N)cc2)cc1`, the Potency result was “inactive”.

As to `CC(C)=CCCC(C)CC(=O)O` (stereo not given), the Potency result is “inactive”.

For `OCCOc1ccc(OCCO)cc1`, the Potency result was “inactive”.

Regarding `CC(=O)OC/C=C(\C)CC/C=C(\C)CCC=C(C)C`, the Potency entry was “inactive”.

With `O=C1CCCN1C1CCCCC1`, the Potency result was “inactive”.

For `CCOC(=O)Nc1ccc(NCc2ccc(F)cc2)nc1N`, the Potency entry was “inactive”.

On to `CCCCCCCCCCCCCCCCC`, for which the Potency result was “inactive”.

As to `CCOC(=O)c1ccc(C)cc1`, the Potency entry is “inactive”.

As to `FC1(F)C(F)(F)C(F)(F)C2(F)C(F)(F)C(F)(F)C(F)(F)C(F)(F)C2(F)C1(F)F` (stereo not given), the Potency entry was “inactive”.

Regarding `COC(=O)CCSCCC(=O)OC`, the Potency result is “inactive”.

With `NC(CSCC(=O)O)C(=O)O` (stereo not given), the Potency entry was “inactive”.

On to `CCOC(=O)[C@H](CCc1ccccc1)N[C@@H](C)C(=O)N1[C@H](C(=O)O)C[C@@H]2CCC[C@@H]21`, for which the Potency entry was “inactive”.

Regarding `Cc1cc2c(cc1S(N)(=O)=O)S(=O)(=O)CCC2`, the Potency result was “inactive”.
